The record followed here is PubChem BioAssay AID488975 (Johns Hopkins Ion Channel Center, 2010).

SMILES strings stand for the structures. In all, about 310,000 compounds went through this assay and about 2,600 (0.84%) were called active.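 Rule for the calls: active = B-score over 3 SD under the library average, and starting fluorescence ratio not unusually high; inactive = the rest.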 Only a selection was taken, and actives are over-represented in it overall.

For the test, the target named is High affinity choline transporter 1 (Homo sapiens) (UniProt Q9GZV3). The test can be described thus: inhibitors of human choline transporter CHT (AID 488975).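 For B-score: choline stimulus applied at its EC90 after an EC20 pre-addition; B-score computed on integrated fluorescence ratio after choline addition.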 The note with it: CHT-expressing cells, membrane potential dye, choline response, at 10 µM; hits give low values.
Chain of High affinity choline transporter 1 (Homo sapiens) (Q9GZV3 whole entry, looked up): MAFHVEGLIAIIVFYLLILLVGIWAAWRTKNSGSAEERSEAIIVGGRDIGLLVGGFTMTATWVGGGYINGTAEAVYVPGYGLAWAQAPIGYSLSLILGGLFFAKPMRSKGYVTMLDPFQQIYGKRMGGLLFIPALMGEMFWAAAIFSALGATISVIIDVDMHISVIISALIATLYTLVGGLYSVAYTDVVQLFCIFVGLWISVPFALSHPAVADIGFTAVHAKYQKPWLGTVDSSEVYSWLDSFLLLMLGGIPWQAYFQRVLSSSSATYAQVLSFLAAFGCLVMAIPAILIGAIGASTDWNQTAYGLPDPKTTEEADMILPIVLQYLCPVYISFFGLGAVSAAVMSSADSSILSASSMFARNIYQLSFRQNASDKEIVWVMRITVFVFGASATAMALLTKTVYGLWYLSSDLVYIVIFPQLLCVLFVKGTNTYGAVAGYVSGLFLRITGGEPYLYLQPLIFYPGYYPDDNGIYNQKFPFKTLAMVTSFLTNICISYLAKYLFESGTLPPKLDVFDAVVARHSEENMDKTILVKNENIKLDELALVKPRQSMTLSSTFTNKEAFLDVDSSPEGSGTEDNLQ
With `Cc1nc2ccccn2c1P(=S)(N1CCCCC1)N1CCCCC1`, the B-score was -6.55 (active).

As to `COc1ccc(N2C(=O)/C(=C/c3ccco3)C(=O)NC2=S)cc1`, the B-score result was “inactive”.

Regarding `C/C(=N/O)c1ccc2ccc3ccccc3c2c1`, the B-score entry was “inactive”.

Take `COC(=O)C1=C(c2ccccc2)C[C@@H]2CC[C@H]1N2C(=O)NCc1ccco1`: the B-score entry is “inactive”.

As to `COc1ccc2c(c1)[C@]13CCCCC1C(C2)N(C)CC3` (stereo not given in full), the B-score entry is “inactive”.

As for `CC[C@H]1CC2CN3CCc4c([nH]c5ccccc45)C(C(=O)OC)(C2)C13` (stereo not given in full), the B-score entry is “inactive”.

As to `C[N+]1(C)CCOC(O)(c2ccc(-c3ccc(C4(O)C[N+](C)(C)CCO4)cc3)cc2)C1` (stereo not given), the B-score is -5.22 (active).

Take `COC(=O)C1=C(c2cc3ccccc3s2)C[C@@H]2CC[C@H]1N2C(=O)NC(C)C`: the B-score entry is “inactive”.

As for `C=CCN1C(=O)NC(=O)/C(=C/c2ccc(OCC(=O)Nc3ccc(C)cc3)cc2)C1=O`, the B-score entry is “inactive”.

Turning to `COc1ccccc1N1CCN(C(CNC(=O)Oc2ccccc2)c2cccnc2)CC1` (stereo not given), the B-score was -6.58 (active).

On to `COc1ccc(CNCCc2c[nH]c3ccccc23)cc1OC`, for which the B-score entry is “inactive”.

`O=C(N/N=C/c1c(O)n(C2CC2)c(=S)[nH]c1=O)c1ccccc1`: the B-score entry was “inactive”.

For the molecule `COC(=O)C1=C(c2cc3ccccc3s2)C[C@@H]2CC[C@H]1N2C(=O)NCc1cccc2ccccc12`, the B-score entry was “inactive”.

With `COC(=O)C(c1ccccc1)N1CCCCCC1` (stereo not given), the B-score entry is “inactive”.

Turning to `O=C(NCC(c1cccnc1)N1CCN(c2ccccc2)CC1)Oc1ccccc1` (stereo not given), the B-score result is “inactive”.
